Results on one sequence are retold here after article PMC7862700, “An all-to-all approach to the identification of sequence-specific readers for epigenetic DNA modifications on cytosine”.

What all share (experiment): DAPPL (digital affinity profiling via proximity ligation, sequencing); 10 mM Tris-HCl pH 7.5, 50 mM NaCl, 1 mM DTT, 4% glycerol, room temperature, 30 min; GST-TFs on glutathione beads, 16-mer random dsDNA library, 0.1% formaldehyde crosslink after washing; high values mean tight binding
For assay [1], the target named is T1, FEV (Homo sapiens, UniProt Q99581 1-238).
T1 sequence: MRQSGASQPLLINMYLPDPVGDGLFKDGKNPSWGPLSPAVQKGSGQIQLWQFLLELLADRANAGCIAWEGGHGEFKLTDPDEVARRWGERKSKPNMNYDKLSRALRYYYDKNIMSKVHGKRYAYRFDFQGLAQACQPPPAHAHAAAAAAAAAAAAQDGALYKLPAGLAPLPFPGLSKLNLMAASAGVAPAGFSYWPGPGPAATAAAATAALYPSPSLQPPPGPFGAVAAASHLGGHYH
Particulars: protein: recombinant; tags: N-terminal GST; dsDNA, one strand shown. Summed up:
(§1)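 Human transcription factors were made in yeast as GST fusions, captured on glutathione beads and barcoded with DNA. With a tag-only sample included, the pool was incubated with 200 nmole of a random double-stranded 16-mer DNA library in Tris/NaCl/DTT/glycerol buffer at room temperature for 30 min, then crosslinked with 0.1% formaldehyde after washing, ligated by proximity, amplified and sequenced. For binding signal, each hexamer's read frequency for a factor is divided by its frequency for the tag-only sample.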

Assay [2] addresses ETV5 (Homo sapiens, UniProt P41161 1-510). Particulars: protein: recombinant; tags: N-terminal GST; dsDNA, one strand shown. Summed up:
as §1

For assay [3], the target named is HSF1 (Homo sapiens, UniProt Q00613 1-529). Particulars: protein: recombinant; tags: N-terminal GST; chain copies: 3; dsDNA, one strand shown. Summed up: as §1
In assay [4] the target is T2, SPIC (Homo sapiens, UniProt Q8N5J4 1-248).
T2 sequence: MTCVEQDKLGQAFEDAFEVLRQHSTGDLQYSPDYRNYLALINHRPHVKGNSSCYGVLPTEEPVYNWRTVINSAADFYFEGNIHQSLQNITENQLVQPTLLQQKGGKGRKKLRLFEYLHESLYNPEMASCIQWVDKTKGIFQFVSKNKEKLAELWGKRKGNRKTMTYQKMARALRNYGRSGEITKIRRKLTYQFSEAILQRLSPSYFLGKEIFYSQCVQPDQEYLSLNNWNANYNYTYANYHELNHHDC
Particulars: protein: recombinant; tags: N-terminal GST; dsDNA, one strand shown. In a few lines: as §1

Assay [5] concerns the target ELF4 (Homo sapiens, UniProt Q99607 1-663). Particulars: protein: recombinant; tags: N-terminal GST; dsDNA, one strand shown. Summed up: as §1
For assay [6], the target named is T3, ELK4 (Homo sapiens, UniProt P28324-2 1-405).
T3 sequence: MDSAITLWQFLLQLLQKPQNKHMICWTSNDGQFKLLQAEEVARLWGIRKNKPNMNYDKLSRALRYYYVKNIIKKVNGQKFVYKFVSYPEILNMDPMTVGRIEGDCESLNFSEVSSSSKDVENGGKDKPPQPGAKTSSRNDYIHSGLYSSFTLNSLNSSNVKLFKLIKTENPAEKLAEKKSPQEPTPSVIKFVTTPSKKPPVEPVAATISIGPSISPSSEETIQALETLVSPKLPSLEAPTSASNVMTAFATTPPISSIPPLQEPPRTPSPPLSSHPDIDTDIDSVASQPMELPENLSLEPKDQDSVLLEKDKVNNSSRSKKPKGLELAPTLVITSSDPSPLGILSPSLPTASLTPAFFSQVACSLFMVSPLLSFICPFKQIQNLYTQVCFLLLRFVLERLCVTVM
Particulars: protein: recombinant; tags: N-terminal GST; dsDNA, one strand shown. In a few lines:
as §1

The target of assay [7] is T4, ETV2 (Homo sapiens, UniProt O00321 1-342).
T4 sequence: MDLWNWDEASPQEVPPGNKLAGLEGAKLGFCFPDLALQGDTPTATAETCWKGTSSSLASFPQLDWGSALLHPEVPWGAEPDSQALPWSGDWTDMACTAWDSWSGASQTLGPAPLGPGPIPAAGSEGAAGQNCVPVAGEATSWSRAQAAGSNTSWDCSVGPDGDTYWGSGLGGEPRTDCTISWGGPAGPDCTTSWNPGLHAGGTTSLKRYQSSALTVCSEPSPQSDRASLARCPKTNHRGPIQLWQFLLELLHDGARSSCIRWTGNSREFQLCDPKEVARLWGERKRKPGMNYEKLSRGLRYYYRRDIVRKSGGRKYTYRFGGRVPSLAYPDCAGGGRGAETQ
Particulars: protein: recombinant; tags: N-terminal GST; dsDNA, one strand shown. In a few lines:
as §1

Assay [8] deals with T5, ELF3 (Homo sapiens, UniProt P78545 1-371).
T5 sequence: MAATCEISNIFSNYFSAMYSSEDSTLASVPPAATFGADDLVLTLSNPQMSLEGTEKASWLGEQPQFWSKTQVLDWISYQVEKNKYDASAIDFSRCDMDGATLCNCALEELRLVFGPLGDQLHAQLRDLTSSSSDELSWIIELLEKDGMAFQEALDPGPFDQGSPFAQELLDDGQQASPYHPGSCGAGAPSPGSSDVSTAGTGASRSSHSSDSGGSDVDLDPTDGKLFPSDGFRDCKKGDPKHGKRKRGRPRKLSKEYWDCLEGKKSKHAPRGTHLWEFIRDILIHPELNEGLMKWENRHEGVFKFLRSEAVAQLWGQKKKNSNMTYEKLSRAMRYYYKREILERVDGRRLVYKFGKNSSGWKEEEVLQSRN
Particulars: protein: recombinant; tags: N-terminal GST; dsDNA, one strand shown. Summed up:
as §1

The target of assay [9] is CRX (Homo sapiens, UniProt O43186 1-299). Particulars: protein: recombinant; tags: N-terminal GST; dsDNA, one strand shown. In a few lines:
as §1

Assay [10] concerns the target ETV1 (Homo sapiens, UniProt P50549 1-477). Particulars: protein: recombinant; tags: N-terminal GST; dsDNA, one strand shown. Summed up:
as §1

Assay [11] has as its target T6, ERF (Homo sapiens, UniProt P50548 1-548).
T6 sequence: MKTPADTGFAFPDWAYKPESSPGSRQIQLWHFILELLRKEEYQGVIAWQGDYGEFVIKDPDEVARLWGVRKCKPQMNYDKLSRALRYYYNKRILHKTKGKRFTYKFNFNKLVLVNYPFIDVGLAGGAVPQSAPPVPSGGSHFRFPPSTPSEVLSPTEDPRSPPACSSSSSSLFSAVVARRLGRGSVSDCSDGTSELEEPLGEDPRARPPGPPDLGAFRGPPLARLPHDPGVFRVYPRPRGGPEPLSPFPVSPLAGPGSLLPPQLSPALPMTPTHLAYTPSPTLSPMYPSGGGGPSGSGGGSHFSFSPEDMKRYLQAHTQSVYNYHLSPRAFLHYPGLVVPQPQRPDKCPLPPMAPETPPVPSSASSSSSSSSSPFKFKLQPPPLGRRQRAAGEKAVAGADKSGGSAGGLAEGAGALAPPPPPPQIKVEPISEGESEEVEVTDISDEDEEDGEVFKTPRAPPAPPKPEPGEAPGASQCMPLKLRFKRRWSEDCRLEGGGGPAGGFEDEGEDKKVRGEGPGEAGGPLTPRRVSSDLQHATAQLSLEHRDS
Particulars: protein: recombinant; tags: N-terminal GST; dsDNA, one strand shown. Summed up: as §1

For assay [12], the target named is T7, ETV3L (Homo sapiens, UniProt Q6ZN32 1-361).
T7 sequence: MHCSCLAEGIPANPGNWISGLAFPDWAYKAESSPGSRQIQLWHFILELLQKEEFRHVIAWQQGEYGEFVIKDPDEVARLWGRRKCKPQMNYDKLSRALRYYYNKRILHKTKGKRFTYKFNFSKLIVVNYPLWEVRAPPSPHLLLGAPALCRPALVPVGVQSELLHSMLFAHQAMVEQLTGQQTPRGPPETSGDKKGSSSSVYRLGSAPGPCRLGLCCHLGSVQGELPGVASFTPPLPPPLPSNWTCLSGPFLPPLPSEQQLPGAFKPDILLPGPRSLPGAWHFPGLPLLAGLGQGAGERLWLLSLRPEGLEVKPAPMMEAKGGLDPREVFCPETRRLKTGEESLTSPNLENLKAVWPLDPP
Particulars: protein: recombinant; tags: N-terminal GST; dsDNA, one strand shown. In a few lines: as §1

Assay [13] addresses T8, ETS2 (Homo sapiens, UniProt P15036 1-469).
T8 sequence: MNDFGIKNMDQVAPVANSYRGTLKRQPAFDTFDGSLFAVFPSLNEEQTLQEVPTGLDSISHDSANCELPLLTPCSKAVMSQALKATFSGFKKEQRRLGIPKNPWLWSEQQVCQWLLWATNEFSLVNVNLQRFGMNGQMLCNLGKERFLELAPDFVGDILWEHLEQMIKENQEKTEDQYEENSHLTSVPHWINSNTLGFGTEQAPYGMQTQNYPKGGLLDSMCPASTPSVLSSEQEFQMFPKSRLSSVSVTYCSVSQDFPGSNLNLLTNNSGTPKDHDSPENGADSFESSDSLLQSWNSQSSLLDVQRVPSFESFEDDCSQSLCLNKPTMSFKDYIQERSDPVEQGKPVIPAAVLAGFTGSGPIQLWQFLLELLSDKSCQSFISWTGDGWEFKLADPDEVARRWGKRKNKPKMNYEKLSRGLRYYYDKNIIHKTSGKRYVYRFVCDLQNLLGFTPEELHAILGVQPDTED
Particulars: protein: recombinant; tags: N-terminal GST; dsDNA, one strand shown. In a few lines: as §1

In assay [14] the target is T9, SPDEF (Homo sapiens, UniProt O95238 1-335).
T9 sequence: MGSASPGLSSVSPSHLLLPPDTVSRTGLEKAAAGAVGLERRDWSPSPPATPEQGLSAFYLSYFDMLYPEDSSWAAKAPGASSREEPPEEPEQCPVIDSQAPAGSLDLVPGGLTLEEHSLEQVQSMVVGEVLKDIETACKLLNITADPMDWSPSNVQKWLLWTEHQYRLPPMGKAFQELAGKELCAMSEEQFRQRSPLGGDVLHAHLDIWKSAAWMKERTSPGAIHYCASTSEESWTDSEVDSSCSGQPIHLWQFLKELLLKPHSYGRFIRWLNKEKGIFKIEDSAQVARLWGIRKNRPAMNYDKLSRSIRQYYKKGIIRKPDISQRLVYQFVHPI
Particulars: protein: recombinant; tags: N-terminal GST; dsDNA, one strand shown. In a few lines: as §1

The target of assay [15] is T10, ETV7 (Homo sapiens, UniProt Q9Y603 1-341).
T10 sequence: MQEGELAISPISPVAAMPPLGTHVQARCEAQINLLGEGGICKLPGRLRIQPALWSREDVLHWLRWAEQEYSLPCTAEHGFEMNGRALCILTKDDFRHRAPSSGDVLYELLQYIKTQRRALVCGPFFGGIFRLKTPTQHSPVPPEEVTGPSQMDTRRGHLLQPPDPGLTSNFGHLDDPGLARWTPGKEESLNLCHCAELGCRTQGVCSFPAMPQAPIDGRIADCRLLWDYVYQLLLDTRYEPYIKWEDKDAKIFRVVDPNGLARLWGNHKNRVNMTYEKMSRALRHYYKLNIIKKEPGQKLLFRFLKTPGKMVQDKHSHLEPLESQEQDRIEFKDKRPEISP
Particulars: protein: recombinant; tags: N-terminal GST; dsDNA, one strand shown. Summed up: as §1

Assay [16] has as its target T11, ELF5 (Homo sapiens, UniProt Q9UKW6-2 1-255).
T11 sequence: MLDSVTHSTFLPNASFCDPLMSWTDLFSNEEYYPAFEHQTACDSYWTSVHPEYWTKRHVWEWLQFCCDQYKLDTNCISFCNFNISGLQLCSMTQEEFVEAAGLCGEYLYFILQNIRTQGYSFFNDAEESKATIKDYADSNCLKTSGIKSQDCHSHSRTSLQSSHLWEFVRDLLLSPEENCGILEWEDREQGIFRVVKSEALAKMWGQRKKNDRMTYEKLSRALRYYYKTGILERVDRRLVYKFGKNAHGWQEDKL
Particulars: protein: recombinant; tags: N-terminal GST; dsDNA, one strand shown. In a few lines: as §1

Assay [17] addresses T12, ETV3 (Homo sapiens, UniProt P41162-2 1-143).
T12 sequence: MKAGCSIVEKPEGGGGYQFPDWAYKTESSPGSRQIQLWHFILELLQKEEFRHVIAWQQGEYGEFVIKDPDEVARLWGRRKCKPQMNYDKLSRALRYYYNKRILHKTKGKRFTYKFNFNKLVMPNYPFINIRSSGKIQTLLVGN
Particulars: protein: recombinant; tags: N-terminal GST; dsDNA, one strand shown. Summed up: as §1

The target of assay [18] is ETV6 (Homo sapiens, UniProt P41212 1-452). Particulars: protein: recombinant; tags: N-terminal GST; dsDNA, one strand shown. Summed up: as §1
Sequence of ETV6 (P41212 whole entry): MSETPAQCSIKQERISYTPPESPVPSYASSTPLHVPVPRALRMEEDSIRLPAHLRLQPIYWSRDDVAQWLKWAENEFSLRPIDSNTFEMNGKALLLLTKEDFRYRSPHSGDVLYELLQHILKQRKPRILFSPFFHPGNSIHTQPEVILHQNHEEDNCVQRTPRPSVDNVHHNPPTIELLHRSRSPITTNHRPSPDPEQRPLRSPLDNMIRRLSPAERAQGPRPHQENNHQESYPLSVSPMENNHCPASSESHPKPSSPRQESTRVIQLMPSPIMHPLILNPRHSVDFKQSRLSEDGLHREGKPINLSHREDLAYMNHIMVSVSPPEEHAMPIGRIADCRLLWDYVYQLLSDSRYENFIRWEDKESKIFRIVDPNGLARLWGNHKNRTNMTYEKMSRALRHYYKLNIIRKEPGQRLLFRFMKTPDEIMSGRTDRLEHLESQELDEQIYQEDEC

Sequence of ETV5 (P41161 whole entry): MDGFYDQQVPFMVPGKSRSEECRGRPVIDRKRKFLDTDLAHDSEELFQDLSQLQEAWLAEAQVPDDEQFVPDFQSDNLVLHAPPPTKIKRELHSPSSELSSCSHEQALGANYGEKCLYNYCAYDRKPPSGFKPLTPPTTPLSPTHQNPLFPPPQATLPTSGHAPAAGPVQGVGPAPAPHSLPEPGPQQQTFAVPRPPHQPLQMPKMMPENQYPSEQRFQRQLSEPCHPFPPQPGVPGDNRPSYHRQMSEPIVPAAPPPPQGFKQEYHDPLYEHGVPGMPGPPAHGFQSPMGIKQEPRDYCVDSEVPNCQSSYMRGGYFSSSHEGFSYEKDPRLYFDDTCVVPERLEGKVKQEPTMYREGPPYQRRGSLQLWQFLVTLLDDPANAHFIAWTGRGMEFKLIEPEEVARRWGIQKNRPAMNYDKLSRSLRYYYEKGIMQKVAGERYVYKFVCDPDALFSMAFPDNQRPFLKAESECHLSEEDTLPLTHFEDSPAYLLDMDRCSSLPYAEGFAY
Sequence of ELF4 (Q99607 whole entry): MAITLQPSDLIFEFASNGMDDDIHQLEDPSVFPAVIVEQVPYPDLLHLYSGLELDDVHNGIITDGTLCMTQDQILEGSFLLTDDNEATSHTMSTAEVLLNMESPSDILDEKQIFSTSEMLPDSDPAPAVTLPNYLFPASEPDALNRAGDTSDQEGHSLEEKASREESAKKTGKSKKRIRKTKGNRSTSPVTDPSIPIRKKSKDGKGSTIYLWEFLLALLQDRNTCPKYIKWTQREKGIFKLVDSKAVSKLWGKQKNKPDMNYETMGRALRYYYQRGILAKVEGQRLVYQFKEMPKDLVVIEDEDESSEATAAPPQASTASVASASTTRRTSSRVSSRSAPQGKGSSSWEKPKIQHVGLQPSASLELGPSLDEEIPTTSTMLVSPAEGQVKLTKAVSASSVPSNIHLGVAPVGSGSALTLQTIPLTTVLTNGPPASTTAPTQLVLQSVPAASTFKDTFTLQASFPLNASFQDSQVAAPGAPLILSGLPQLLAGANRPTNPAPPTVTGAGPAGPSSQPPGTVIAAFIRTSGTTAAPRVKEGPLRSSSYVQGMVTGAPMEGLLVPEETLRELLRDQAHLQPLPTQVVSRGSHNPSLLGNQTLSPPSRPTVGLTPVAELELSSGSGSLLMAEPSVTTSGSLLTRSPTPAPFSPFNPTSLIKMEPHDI
Sequence of CRX (O43186 whole entry): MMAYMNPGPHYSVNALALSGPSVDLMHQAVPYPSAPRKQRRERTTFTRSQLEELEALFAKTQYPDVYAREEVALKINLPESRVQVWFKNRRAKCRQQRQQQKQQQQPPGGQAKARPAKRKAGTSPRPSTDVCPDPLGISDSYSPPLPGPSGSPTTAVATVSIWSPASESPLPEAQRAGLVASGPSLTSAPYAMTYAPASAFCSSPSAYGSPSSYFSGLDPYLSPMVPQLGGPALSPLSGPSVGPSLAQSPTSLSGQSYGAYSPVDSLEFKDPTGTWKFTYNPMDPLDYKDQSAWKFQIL
Sequence of ETV1 (P50549 whole entry): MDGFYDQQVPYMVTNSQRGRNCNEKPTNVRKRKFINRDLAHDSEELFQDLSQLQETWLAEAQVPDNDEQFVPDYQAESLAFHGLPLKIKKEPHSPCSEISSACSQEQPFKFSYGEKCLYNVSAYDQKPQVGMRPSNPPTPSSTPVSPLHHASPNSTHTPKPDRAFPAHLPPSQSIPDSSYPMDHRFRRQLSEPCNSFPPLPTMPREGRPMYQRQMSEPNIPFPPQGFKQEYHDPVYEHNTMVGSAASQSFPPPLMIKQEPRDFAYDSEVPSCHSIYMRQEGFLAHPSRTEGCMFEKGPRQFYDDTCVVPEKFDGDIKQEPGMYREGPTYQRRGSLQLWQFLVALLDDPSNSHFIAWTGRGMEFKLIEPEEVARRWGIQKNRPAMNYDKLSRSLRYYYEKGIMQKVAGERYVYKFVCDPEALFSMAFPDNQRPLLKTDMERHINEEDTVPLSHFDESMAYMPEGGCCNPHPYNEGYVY
Sequence of HSF1 (Q00613 whole entry): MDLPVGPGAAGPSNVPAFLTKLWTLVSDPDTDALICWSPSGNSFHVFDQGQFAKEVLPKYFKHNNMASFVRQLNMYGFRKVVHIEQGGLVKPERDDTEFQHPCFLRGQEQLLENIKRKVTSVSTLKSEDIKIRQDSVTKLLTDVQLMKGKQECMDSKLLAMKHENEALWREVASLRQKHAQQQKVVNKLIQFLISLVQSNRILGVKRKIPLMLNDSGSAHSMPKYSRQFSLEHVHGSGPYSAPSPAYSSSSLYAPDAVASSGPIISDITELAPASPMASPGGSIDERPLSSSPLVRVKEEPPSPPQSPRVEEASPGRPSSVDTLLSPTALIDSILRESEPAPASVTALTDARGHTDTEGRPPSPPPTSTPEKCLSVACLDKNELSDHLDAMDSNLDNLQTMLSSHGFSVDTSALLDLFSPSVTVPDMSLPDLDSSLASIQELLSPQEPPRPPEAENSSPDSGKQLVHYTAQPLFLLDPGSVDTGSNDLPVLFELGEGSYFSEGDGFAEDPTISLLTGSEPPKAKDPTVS

On to ACGTTT, for which the binding signal in assay [1] is 1.22 fold enrichment (6-mer frequency, TF over GST control); in assay [2], 1.15 fold enrichment (6-mer frequency, TF over GST control); in assay [3], 1.05 fold enrichment (6-mer frequency, TF over GST control); in assay [4], 1.29 fold enrichment (6-mer frequency, TF over GST control); in assay [5], 1.14 fold enrichment (6-mer frequency, TF over GST control); in assay [6], 1.22 fold enrichment (6-mer frequency, TF over GST control). For the same sequence, the binding signal was 1.18 fold enrichment (6-mer frequency, TF over GST control) in assay [7]; 1.08 fold enrichment (6-mer frequency, TF over GST control) in assay [8]; 1 fold enrichment (6-mer frequency, TF over GST control) in assay [9]; 1.22 fold enrichment (6-mer frequency, TF over GST control) in assay [10]; 1.18 fold enrichment (6-mer frequency, TF over GST control) in assay [11]; 1.13 fold enrichment (6-mer frequency, TF over GST control) in assay [12]. The binding signal in [13] was 1.2 fold enrichment (6-mer frequency, TF over GST control); in assay [14] it was 1.21 fold enrichment (6-mer frequency, TF over GST control); in assay [15], 1.33 fold enrichment (6-mer frequency, TF over GST control); in [16], 1.23 fold enrichment (6-mer frequency, TF over GST control); in assay [17], 1.1 fold enrichment (6-mer frequency, TF over GST control); in assay [18], 1.33 fold enrichment (6-mer frequency, TF over GST control).
